# Measurements taken from PubChem BioAssay AID504474 (National Center for Advancing Translational Sciences (NCATS), 2011).
# Calls of active or inactive are those of the source.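 Rule for the calls: active = clear inhibition of the enzyme's cutting of labeled DNA at one or more tested doses; inactive = response stays at baseline.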
# Molecular target: Tyrosyl-DNA phosphodiesterase 1 (Homo sapiens) (UniProt Q9NUW8)
# Assay: Gel-Based Assay for Inhibitors of Tyrosyl-DNA Phosphodiesterase (TDP1): Hit Validation
# Settings: Recombinant TDP1, 32P-DNA substrate cleavage, gel densitometry
# Excerpt: Assay Overview: Human tyrosyl-DNA phosphodiesterase I (Tdp1) is a rational anticancer target because this enzyme is involved in the repair of DNA lesions created by the trapping of human DNA topoisomerase I (Top1) following treatment by anticancer agents such as camptothecins. Recombinant Tdp1 was expressed and purified from E. coli in the laboratory (Anthony et al, Nucleic Acids Research, 2007, Vol. 35, 4474-4484). See below for assay protocol. This is assay was used to validate select hits from the related primary AlphaScreen assay (AID: 485290) NIH Molecular Libraries Probe Production Network [MLPCN] NIH Chemical Genomics Center [NCGC] Assay Provider: Yves Pommier and Christophe Marchand, National Cancer Institute
# 5'-32P-labeled DNA substrate (1 nmol/L; N14Y; 5'-[…]-pY-3') was incubated with 0.2 nmol/L recombinant Tdp1 in the absence or presence of inhibitor for 15 min at room temperature in an assay buffer containing 1X PBS, pH 7.4, 80 mmol/L KCl and 0.01% Tween-20. Reactions were terminated by the addition of 1 volume of gel loading buffer [99.5% (v/v) formamide, 5 mmol/L EDTA, 0.01% (w/v) xylene cyanol, and 0.01% (w/v) bromophenol blue]. Samples were subjected to a 16% denaturing PAGE and gels were exposed after drying to a PhosphorImager screen (GE Healthcare). […]
# Sequence of Tyrosyl-DNA phosphodiesterase 1 (Homo sapiens) (Q9NUW8 whole entry, looked up): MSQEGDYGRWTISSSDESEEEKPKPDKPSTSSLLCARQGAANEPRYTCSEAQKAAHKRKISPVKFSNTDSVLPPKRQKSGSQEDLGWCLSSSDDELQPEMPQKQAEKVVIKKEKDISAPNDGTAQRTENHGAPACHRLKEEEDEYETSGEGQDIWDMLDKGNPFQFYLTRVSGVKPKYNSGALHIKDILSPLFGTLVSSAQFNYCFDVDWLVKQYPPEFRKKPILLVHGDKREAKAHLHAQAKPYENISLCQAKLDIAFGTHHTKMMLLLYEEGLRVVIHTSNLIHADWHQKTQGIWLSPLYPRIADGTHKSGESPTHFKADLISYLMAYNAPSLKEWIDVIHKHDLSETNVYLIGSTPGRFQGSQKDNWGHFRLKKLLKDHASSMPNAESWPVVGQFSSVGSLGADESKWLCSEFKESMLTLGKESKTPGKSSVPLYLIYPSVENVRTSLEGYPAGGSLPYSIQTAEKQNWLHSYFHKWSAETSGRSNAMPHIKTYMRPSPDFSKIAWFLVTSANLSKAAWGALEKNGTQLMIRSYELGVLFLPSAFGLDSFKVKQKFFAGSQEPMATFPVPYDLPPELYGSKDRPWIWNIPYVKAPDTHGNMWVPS
SMILES,outcome,Potency
O=c1c2ccccc2nc2sc(Nc3ccc(F)cc3)nn12,inactive,–
O=c1c2ccccc2nc2sc(Nc3cccc(Cl)c3)nn12,–,7.4 µM (active)
